Source: PubChem BioAssay AID1159580 (chemical genetic matrix, 2015)
About 2,000 (36%) of roughly 5,500 compounds were called active. Inconclusive results (about 18%) are left out. Rule as the data show it: active = normalized growth mostly below about 0.91 (no sharp cut-off); inconclusive = no clear call, values can overlap the other calls; inactive = mostly above about 0.92. The list shows a part of the results.

Experiment: chemical genetic growth profiling, strain panel (AID 1159580);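 also: tested at 20 µM; growth read once vehicle control cultures reached saturation at 30 °C; 1 = growth at the plate median or of vehicle wells; lower values mean less growth of the strain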
Details: S. cerevisiae deletion strains, growth OD
[1] = locus YAL013W, strain DEP1, active compounds read low
[2] = locus YGR078C, strain PAC10, active compounds read low
[3] = locus YJR075W, strain HOC1, active compounds read low
[4] = locus YMR263W, strain SAP30, active compounds read low
[5] = locus YPL055C, strain LGE1, active compounds read low
[6] = locus YBR229C, strain ROT2, active compounds read low
[7] = locus YDL101C, strain DUN1, active compounds read low
[8] = locus YDR150W, strain NUM1, active compounds read low
[9] = locus YEL061C, strain CIN8, active compounds read low
[10] = locus YHR030C, strain SLT2, active compounds read low
[11] = locus YHR087W, strain rtc3, active compounds read low
[12] = locus YJR043C, strain POL32, active compounds read low
[13] = locus YLR039C, strain RIC1, active compounds read low
[14] = locus YLR058C, strain SHM2 (second series), active compounds read low
[15] = locus YLR085C, strain ARP6, active compounds read low
[16] = locus YLR262C, strain YPT6, active compounds read low
[17] = locus YML094W, strain GIM5, active compounds read low
[18] = locus YMR219W, strain ESC1, active compounds read low
[19] = locus YNL153C, strain GIM3, active compounds read low
[20] = locus YNL298W, strain CLA4 (second series), active compounds read low
[21] = locus YNL322C, strain KRE1, active compounds read low
[22] = locus YNR030W, strain Alg12, active compounds read low
[23] = locus YPL241C, strain CIN2, active compounds read low
[24] = locus YPR135W, strain CTF4, active compounds read low

Measured: normalized growth

c1ccc2c(c1)OCC(C1=NCCN1)O2 (stereo not drawn)
inactive: [1] 1.02 | locus YAL040C, strain CLN3, active compounds read low 1 | locus YCL061C, strain MRC1 (second series), active compounds read low 1 | locus YDR363W, strain ESC2, active compounds read low 1.03 | locus YER002W, strain NOP16, active compounds read low 0.987 | [2] 1.01 | locus YGR229C, strain SMI1, active compounds read low 1.02 | [3] 1 | [4] 1.02 | locus YMR307W, strain GAS1, active compounds read low 0.996 | locus YNL175C, strain NOP13, active compounds read low 1.02 | locus YNL197C, strain WHI3, active compounds read low 1.01 | locus YNL224C, strain SQS1, active compounds read low 1.01 | locus YOR083W, strain WHI5 (second series), active compounds read low 0.996 | [5] 1.01

C/C(=N/NC1=NCCN1)c1ccc(F)cc1
inactive: [1] 1.01 | [6] 0.993 | locus YCL061C, strain MRC1, active compounds read low 0.997 | [7] 0.979 | [8] 0.907 | [9] 1.01 | [2] 0.995 | [10] 1.01 | [11] 0.987 | [12] 1 | [3] 0.992 | locus YKL190W, strain CNB1, active compounds read low 1.01 | [13] 1.04 | [14] 1.01 | [15] 0.996 | [16] 0.997 | [17] 0.996 | [18] 1 | [4] 0.998 | [19] 0.987 | [20] 1.02 | [21] 1 | [22] 1.01 | [5] 1.01 | [23] 1.03 | [24] 1.02

N/C(=N/OC(=O)c1ccc(Cl)cc1)c1ccc(F)cc1F
active: locus YDL132W, strain cdc53, active compounds read low 0.879 | locus YDL214C, strain PRR2, active compounds read low 0.559 | locus YDR054C, strain cdc34, active compounds read low 0.871 | locus YDR477W, strain SNF1, active compounds read low 0.491 | locus YER123W, strain YCK3, active compounds read low 0.482 | locus YER133W, strain GLC7, active compounds read low 0.446 | locus YFL009W, strain cdc4, active compounds read low 0.872 | locus YFR019W, strain FAB1, active compounds read low 0.541 | locus YGR040W, strain KSS1, active compounds read low 0.505 | locus YGR052W, strain FMP48, active compounds read low 0.487 | locus YGR092W, strain DBF2, active compounds read low 0.305 | [10] 0.139 | locus YHR079C, strain IRE1, active compounds read low 0.244 | locus YHR082C, strain KSP1, active compounds read low 0.465 | locus YHR205W, strain SCH9, active compounds read low 0.21 | locus YJL095W, strain BCK1, active compounds read low 0.243 | locus YJL157C, strain FAR1, active compounds read low 0.543 | locus YJR016C, strain ILV3, active compounds read low 0.892 | locus YJR066W, strain TOR1 (second series), active compounds read low 0.239 | locus YJR066W, strain TOR1, active compounds read low 0.309 | locus YKL067W, strain YNK1, active compounds read low 0.631 | locus YKL101W, strain HSL1, active compounds read low 0.593 | locus YKL193C, strain SDS22, active compounds read low 0.887 | locus YKL203C, strain TOR2, active compounds read low 0.384 | locus YLR113W, strain HOG1, active compounds read low 0.348 | locus YLR133W, strain CKI1, active compounds read low 0.659 | locus YLR403W, strain SFP1, active compounds read low 0.419 | locus YML070W, strain DAK1, active compounds read low 0.556 | locus YMR205C, strain PFK2 (second series), active compounds read low 0.684 | locus YMR277W, strain FCP1, active compounds read low 0.881 | locus YNL006W, strain LST8, active compounds read low 0.896 | locus YNL020C, strain ARK1, active compounds read low 0.579 | locus YNL161W, strain CBK1, active compounds read low 0.894 | locus YNL183C, strain NPR1, active compounds read low 0.37 | locus YNL207W, strain RIO2, active compounds read low 0.854 | locus YNL307C, strain MCK1 (second series), active compounds read low 0.38 | locus YOL078W, strain AVO1, active compounds read low 0.879 | locus YOL136C, strain PFK27, active compounds read low 0.542 | locus YOR119C, strain RIO1, active compounds read low 0.463 | locus YOR231W, strain MKK1, active compounds read low 0.276 | locus YOR329C, strain SCD5, active compounds read low 0.899 | locus YPL031C, strain PHO85, active compounds read low 0.395 | locus YPL153C, strain RAD53, active compounds read low 0.398 | locus YPL204W, strain HRR25, active compounds read low 0.425 | locus YPL256C, strain CLN2, active compounds read low 0.368 | strain TSCII, active compounds read low 0.878
inactive: locus YAR019C, strain CDC15, active compounds read low 0.896 | locus YBL105C, strain PKC1, active compounds read low 0.917 | locus YBR135W, strain CKS1, active compounds read low 0.9 | locus YBR136W, strain MEC1, active compounds read low 0.921 | locus YBR160W, strain CDC28, active compounds read low 0.903 | locus YDL017W, strain CDC7, active compounds read low 0.923 | locus YDL028C, strain MPS1, active compounds read low 0.916 | [7] 0.94 | locus YDL108W, strain KIN28, active compounds read low 0.914 | locus YDR052C, strain DBF4, active compounds read low 0.913 | locus YDR226W, strain ADK1, active compounds read low 0.899 | locus YFL029C, strain CAK1, active compounds read low 0.889 | locus YFR003C, strain YPI1, active compounds read low 0.919 | locus YFR028C, strain CDC14, active compounds read low 0.916 | locus YIL147C, strain SLN1, active compounds read low 0.91 | locus YJL128C, strain PBS2, active compounds read low 0.977 | locus YKL048C, strain ELM1, active compounds read low 0.821 | locus YMR001C, strain CDC5, active compounds read low 0.891 | locus YNL222W, strain SSU72, active compounds read low 0.913 | locus YOR061W, strain CKA2, active compounds read low 0.731 | locus YPL209C, strain IPL1, active compounds read low 0.902 | locus YPR025C, strain CCL1, active compounds read low 0.898 | locus YPR106W, strain ISR1, active compounds read low 0.947 | locus YPR111W, strain DBF20, active compounds read low 0.936 | strain NNK1, active compounds read low 0.917

C/C(=N/OC(=O)c1ccc(Cl)cc1)c1ccc(F)cc1
active: [9] 0.889 | [10] 0.448 | [12] 0.914 | [3] 0.847 | [13] 0.515 | [15] 0.598 | [16] 0.462 | [17] 0.809 | [19] 0.908 | [22] 0.879 | locus YOL006C, strain TOP1, active compounds read low 0.467 | [5] 0.811 | [23] 0.829
inactive: [1] 0.946 | [6] 0.96 | [7] 0.952 | [8] 0.913 | [2] 0.961 | [11] 0.953 | [14] 0.982 | [18] 0.957 | [4] 0.939 | locus YNL128W, strain TEP1, active compounds read low 0.943 | [20] 0.85 | [21] 0.975 | [24] 0.763
